# Assay results: PubChem BioAssay AID2716 (Broad Institute, 2010)
# Among all 320,000 compounds or so, about 3,300 (1%) were called active. What follows is part of a selection rich in actives, with near analogues and random picks from the rest. A number with no mark means an inactive call.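 How the source made its calls: active means every valid replicate shows activation above 250% relative to neutral control wells; inactive means the rest, any valid replicate at or below 250%.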
# Assay: restored growth of temperature-sensitive Mot1-301 yeast – S. cerevisiae, ATP luminescence, 38.5C, SUMOylation pathway inhibitor project, primary screen (AID 2716);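 further: OY570 slx delta 5 strain wells were the positive control but not used for scaling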
# Conditions: S. cerevisiae Mot1-301 growth rescue, at 18.8 µM, active compounds read high, percent above DMSO median, 100 means doubled
row,SMILES,growth rescue
1,O=C(CNS(=O)(=O)c1ccc(Br)s1)NCc1ccc2c(c1)OCO2,17.3%
2,CCCCc1c(O)nc2n(c1=O)CCS2,-12.2%
3,O=C(NCc1ccccc1Cl)C(=O)NCC1CCCN1S(=O)(=O)c1cccs1 (centres undefined),454% (active)
4,Cc1ccc(OC(=O)c2c(C)nn(-c3ccccc3)c2C)cc1,-15.1%
5,O=C1CC2(CCCCC2)Oc2ccc(OCC(=O)N3CCOCC3)cc21,-29.5%
6,COC(=O)c1cc(NC2c3ccccc3C(=O)N2c2ccc(Cl)cn2)cc(C(=O)OC)c1 (centres undefined),-1.41%
7,NC(=O)C1(C(N)=O)OC1c1ccc(Cl)cc1Cl (centres undefined),-6.75%
8,COc1ccc(/C=N/NC(=O)Cn2cc(C(F)(F)F)ccc2=O)cc1,0.303%
9,Cc1ccc(C)c(S(=O)(=O)Nc2cccc(-n3cnnn3)c2)c1,-7.94%
10,CC(C)(C)Oc1ccccc1Nc1nc(NCCO)nc(N2CCCC2)n1,8.32%
11,O=C(COc1ccc2c3c(c(=O)oc2c1)CCC3)NC1CCCCC1,5.16%
12,Cc1csc2nc(O)c(C(=O)NCCN3CCOCC3)c(=O)n12,25.8%
13,COC(=O)c1cc2occc2n1Cc1nc(-c2ccccc2C)oc1C,611% (active)
14,C=CC1=C(C(=O)O)N2C(=O)[C@@H](NC(=O)/C(=N/OCC(=O)O)c3csc(N)n3)[C@H]2SC1,328% (active)
15,O=C(O)CCCC(=O)Nc1ccc(Oc2cccc(C(F)(F)F)c2)nc1,-3.63%
16,CC(C)c1cc(C(=O)N/N=C/c2ccoc2)c(O)c(C(C)C)c1,2.88%
17,CCc1cc(=O)oc2cc(C)cc(OCC(=O)N3CCC[C@@H]3C(=O)O)c12,694% (active)
18,Cc1ccc(S(=O)(=O)CCC(=O)OCc2ccccc2)cc1,-4.25%
19,CC(C)CCNC(=O)c1cccnc1Sc1ccccc1,2.14%
20,CC(C)C[C@H](NC(=O)Nc1cccc(C(F)(F)F)c1)C(=O)O,-3.86%
21,COc1ccc(OC)c(NC(=O)CSc2nc(-c3ccccc3)cc(=O)[nH]2)c1,371%
22,COc1cccc(-c2nn(-c3ccccc3)cc2/C=C(\C#N)C(=O)NCCCn2ccnc2)c1,-1.32%
23,O=C(NCCN1CCOCC1)c1cccc(S(=O)(=O)Nc2ccc(F)cc2)c1,18.1%

row,SMILES,growth rescue
1,O=C(COc1cccc2c1CCNC2=O)NC1CCCCC1,-3.62%
2,CC(C)(C)c1cc(C(=O)NN)n(Cc2ccc(Cl)cc2Cl)n1,207%
3,O=c1[nH]n2c(=O)c3c([nH]c2c1N=Nc1ccccc1)CCC3,-13.5%
4,CC(C)Oc1ccc(Oc2ccc(C(F)(F)F)cn2)cc1,21.9%
5,O=C(c1c(F)cccc1F)N1CCN(S(=O)(=O)c2ccc3c(c2)OCCO3)CC1,3.47%
6,COc1ccc(CNC(=O)COc2cccnc2[N+](=O)[O-])cc1,-4.39%
7,CCCCN(C1CCS(=O)(=O)C1)S(=O)(=O)c1ccc(C(C)C)cc1 (centres undefined),1.38%
8,O=C(NCc1ccc(Cl)cc1)C(=O)NCC1CCCN1S(=O)(=O)c1cccs1 (centres undefined),-0.245%
9,Cc1cccc(C(=O)Nc2ccccc2N2CCN(c3ccc(F)cc3)CC2)c1,0.874%
10,COC(=O)Cn1c(O)c(N=NC(=O)OC)c2ccccc21,-22.3%
11,O=C(COC(=O)c1ccccc1C(=O)c1ccccc1)c1ccco1,524% (active)
12,CCOC(=O)C1CCCN(C(=O)c2ccc(C)c(S(=O)(=O)N3CCCCC3)c2)C1 (centres undefined),-5.7%
13,Cc1ccc(S(=O)(=O)N(C)C)cc1NC(=O)COC(=O)c1c(C)noc1C,358% (active)
14,COc1ccc(CCNC(=O)C(=O)NCC2OCCN2S(=O)(=O)c2ccc(OC)c(C)c2)cc1 (centres undefined),0.71%
15,Cc1ccc(OCCC(=O)Nc2ccc(S(=O)(=O)Nc3nccs3)cc2)cc1,-18.7%
16,CC(NC(=O)c1ccc(Cl)cc1)C(=O)N1CCCCC1 (centres undefined),434% (active)
17,COc1ccccc1CNS(=O)(=O)c1cc2c3c(c1)CCC(=O)N3CCC2,-12.2%
18,COc1cccc(N(CC(=O)NCc2ccccc2)C(=O)CCC(=O)Nc2nccs2)c1,-6.15%
19,COC(=O)c1cc2n(n1)CCCNC2=O,0.35%
20,COc1ccc(N2CCN(C(=O)c3ccccc3NC(=O)C3=C(C)OCCS3)CC2)cc1,46.6%
21,CCSC(C)CC1C/C(=N/O)c2c(C)noc2C1 (centres undefined),5.53%
22,Cc1c(C(N)=O)sc2ncn(CCOc3ccccc3)c(=O)c12,-2.19%
23,CN(C)Cc1c(C#N)c2ccccc2n1C,63.2%

row,SMILES,growth rescue
1,COc1ccc(OCCCC(=O)Oc2ccc(OC)cc2)cc1,-3.53%
2,O=C(CNS(=O)(=O)c1ccc2c(c1)OCCCO2)N1CCN(c2ccc(F)cc2)CC1,10.2%
3,COc1cc(OC)c(C(=O)NCc2ccc3c(c2)OCO3)cc1OC,1.21%
4,Cc1ccc(S(=O)(=O)N(C)c2nc3ccccc3n3c(C(C)C)nnc23)cc1,138%
5,Cc1cccc(N2CCN(S(=O)(=O)c3ccc4[nH]c(=O)c(=O)[nH]c4c3)CC2C)c1 (centres undefined),2.34%
6,CCN(CC)C(=O)CSc1nnc(CNc2ccc(F)cc2)n1Cc1ccco1,543% (active)
7,Cn1cc([N+](=O)[O-])c(C(=O)Nc2ccc3c(c2)OCCO3)n1,-2.5%
8,O=C1CCC(=O)N1CCOP1(=O)COc2ccccc2OC1,402% (active)
9,O=C(Nc1ccccn1)C1CCN(S(=O)(=O)c2ccccc2)CC1,-0.505%
10,CCS(=O)(=O)N1CCCC(C(=O)NCCCN(C)Cc2ccccc2)C1 (centres undefined),2.83%
11,CC1CCN(S(=O)(=O)c2ccc3ncn(CC(=O)N(C)C4CCCCC4)c(=O)c3c2)CC1,-3.24%
12,O=C(NC1CCN(C(=S)NCc2ccco2)CC1)c1ccc(F)cc1,-3%
13,O=C(Cn1ccc2cc(S(=O)(=O)N3CCCC3)ccc21)NCc1ccccc1,-15.1%
14,O=C(Nc1ccccn1)C1CCN(S(=O)(=O)c2ccc3c(c2)OCCO3)CC1,-4.76%
15,CSc1ncnc2sc(C)c(C)c12,-17.7%
16,O=C(CP(=O)(c1ccccc1)c1ccccc1)N1CCOCC1,634% (active)
17,Cc1cccc(N(C)C(=O)c2cc3c(=O)[nH]c4ccc(C)cc4c3s2)c1,675% (active)
18,O=C(Nc1ccc(-n2ccnc2P(=O)(O)c2ccccc2)cc1)c1ccccc1Br,46.7%
19,O=C(CN1C(=O)NC2(CCCC2)C1=O)Nc1ccc(F)c(F)c1F,-3.83%
20,COC(=O)c1c(-c2cccs2)csc1NC(=O)CSc1ncnc2sc(C)c(C)c12,-4.24%
21,O=C(Nc1ccccc1N1CCCC1)c1ccc2ccccc2c1,-24.5%
22,Cc1ccc2c(c1)C(O)(CC(=O)c1cccnc1)C(=O)N2 (centres undefined),1220% (active)
23,CCC(=O)Nc1ccc(C(=O)CSc2nnc(CNc3ccc(Cl)cc3)o2)cc1OC,-12.4%

row,SMILES,growth rescue
1,COc1ccc(C)cc1N(C(=O)Cn1nnc(-c2ccc(C)o2)n1)C(C(=O)NC1CCCC1)c1ccncc1 (centres undefined),-11.2%
2,Cc1cc(C)c2nc(-c3cccnc3)cc(C(=O)Nc3ccc(S(=O)(=O)Nc4onc(C)c4C)cc3)c2c1,404% (active)
3,COC(=O)C1(S(=O)(=O)C2(C(=O)OC)CCCC2)CCCC1,-10%
4,Cc1cc(OC(C)C(=O)Nc2ccc(S(=O)(=O)Nc3onc(C)c3C)cc2)cc(C)c1Cl (centres undefined),-7.5%
5,CCOc1ccc2nc(N(CCCN(C)C)C(=O)c3ccc(C(=O)c4ccccc4)cc3)sc2c1,1.2%
6,O=C(COc1ccccc1[N+](=O)[O-])NC1CC1,1.86%
7,CCOC(=O)c1cnc2ccc(F)cc2c1Nc1ccc2c(c1)OCCO2,37%
8,CC1CCCN(Cc2nc3c(c(=O)n(C)c(=O)n3C)n2CC(=O)c2ccccc2)C1 (centres undefined),-2.98%
9,CNS(=O)(=O)c1ccc(NC(=O)Nc2ccc3c(c2)OCO3)cc1,-8%
10,Cc1ccc(Nc2cc(C)nc3c(C)ccc([N+](=O)[O-])c23)cc1,888% (active)
11,O=C(Nn1cnnc1)c1cc(Cl)ccc1Cl,4.55%
12,Cc1ccc(S(=O)(=O)N2CCOCC2)cc1C(=O)NCc1ccc(F)cc1,2.54%
13,Cc1ccc([C@@H]2CC=C(C(=O)O)[C@H](c3cccc(Cl)c3)N2S(=O)(=O)c2ccc(C)cc2)cc1,24.4%
14,CCCCn1c(N)c(N(CC(C)C)C(=O)c2cccc(S(=O)(=O)N3CCN(C(C)=O)CC3)c2)c(=O)[nH]c1=O,-9.04%
15,Cc1cccc(N(CC(=O)Nc2ccc(-c3nc4ccc(C)cc4s3)cc2)S(C)(=O)=O)c1,-4.14%
16,CCCCc1nc2cc(C(=O)NCCc3cnn(C)c3)ccc2o1,249%
17,CN1C(=O)CC(c2ccccc2)C1=O (centres undefined),8.06%
18,COc1ccccc1/C=C/C(=O)NC(=S)N1CCOCC1,413% (active)
19,O=C1CC(c2ccccc2)C(=O)N1c1cccc(O)c1 (centres undefined),564% (active)
20,CCCCCCC(=O)N(O)C1CC(=O)N(c2ccccc2)C1=O (centres undefined),321% (active)
